Results on 39 compounds are retold here after PubChem BioAssay (NCATS).

Where “and” joins values, the source holds several entries; their conditions need not be identical. Identical values can stand only once. Inconclusive results are not listed. Values without a mark were called inactive. Calls of active or inactive are those of the source. The call rests on the fitted dose curve; in most records, active means well fitted inhibition curve with a large enough effect; inconclusive means small, poorly fitted or top-dose-only effect; inactive means flat fitted curve, though single readings scatter.
On the % scale 0 is the no-effect control and ±100 the full control effect.

For one experiment, the target named is Calcium and integrin-binding protein 1 (Homo sapiens) (UniProt Q99828). In words: Primary qHTS for Identification of Calcium Integrin Binding Protein 1 (CIB1) Competitor (AID 1508620).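 Further: GST tagged CIB1 binding a fluorescein labelled alphaIIb integrin peptide tracer; top concentration of the series differs between compounds.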 Particulars: CIB1-GST / FITC-alphaIIb peptide fluorescence polarization; series mostly up to 114 µM; activity change, negative = inhibition: at the top concentration. Put shortly: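 CIB1-GST (1 uM final) and compound incubated 15 min at room temperature before adding FITC-alphaIIb peptide tracer (100 nM final). Competition for binding read by fluorescence polarization (ex 480, em 540) after another 15 min at room temperature.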
Sequence of Calcium and integrin-binding protein 1 (Homo sapiens) (Q99828 whole entry, looked up): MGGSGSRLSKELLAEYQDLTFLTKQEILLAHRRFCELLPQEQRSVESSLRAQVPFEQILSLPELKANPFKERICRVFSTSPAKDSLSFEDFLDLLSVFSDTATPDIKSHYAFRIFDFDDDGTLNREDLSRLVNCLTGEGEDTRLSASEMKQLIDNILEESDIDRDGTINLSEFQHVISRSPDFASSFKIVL
For orientation: qHTS replaces the single test concentration by a dilution series.
In the case of `COc1cc(C)c(C(=O)O[C@H]2[C@@H](OC(C)=O)[C@H](n3ccc(=O)[nH]c3=O)O[C@@H]2CO)c(OC)c1`, the “activity change, negative = inhibition” value is -3.19% [at 57.7 µM].

In the case of `CC1=C(C(=O)OCc2ccccc2)C(c2ccc(-c3ccccc3)cc2)NC(=O)N1CCCCCC(=O)O` (stereo not given), the “activity change, negative = inhibition” value was -17.8%.

For the compound `CC[C@@H](O)C[C@@H]1C(C)=C[C@@H]2CCCC[C@@H]2[C@@]1(C)C(=O)O`, the “activity change, negative = inhibition” value was -0.914%.

For `CCCOc1ccc(-c2nc(OC)c3ccccc3n2)cc1`, the “activity change, negative = inhibition” value is 3.62%.

As for `C/C1=C\CC[C@H](C)CCO[C@@H]2O[C@H](CO[C@@H]3OC[C@](O)(COC1=O)[C@H]3O)[C@@H](O)[C@H](O)[C@H]2O`, the “activity change, negative = inhibition” value was -1.3% [at 57.7 µM].

Turning to `COc1cc(/C=C/CO)cc(OC)c1O[C@@H]1O[C@H](CO[C@@H]2O[C@H](CO)[C@@H](O)[C@H](O)[C@H]2O)[C@@H](O)[C@H](O)[C@H]1O`, the “activity change, negative = inhibition” value is 2.81% [at 57.7 µM].

With `[N-]=[N+]=N[C@]1(CO)O[C@@H](n2ccc(=O)[nH]c2=O)[C@@H](O)[C@@H]1O`, the “activity change, negative = inhibition” value is 4.17%.

As to `C[C@@]12C[C@]3(O)O[C@H](O1)[C@]1(COC(=O)c4ccccc4)[C@H]3C[C@@]12O[C@@H]1O[C@H](CO)[C@@H](O)[C@H](O)[C@H]1O`, the “activity change, negative = inhibition” value is 0.0893% [at 57.7 µM].

For `CC(C)(O)/C=C/CC(C)(O)C1C(O)CC2(C)C3CCC4C(C)(C)C(=O)CCC4(C)C3CCC12C` (stereo not given), the “activity change, negative = inhibition” value was 1.04% [at 57.7 µM].

Take `Nc1ccc(/C=C/C(=O)NCc2cc3cc(-c4ccc(C(=O)N5CCC(F)(F)CC5)cc4)cc(-c4ccc(F)cc4)c3o2)cn1`: the “activity change, negative = inhibition” value was 3.65%.

Regarding `C=C[C@H]1C(O[C@@H]2O[C@H](CO)[C@@H](O)[C@H](O)[C@H]2O)OC=C2C(=O)N3CCc4c([nH]c5ccccc45)[C@H]3C[C@H]21` (stereo not given in full), the “activity change, negative = inhibition” value was 3.48% [at 57.7 µM].

Tested on in another experiment: not listed separately
In words: Primary qHTS for inhibitors of nuclear receptor binding SET domain protein 2 (NSD2) in an isogenic RCH-ACV NSD2 p.E1099K mutant (9B) (AID 1645876). Further: nearly all actives have a fitted effect of over 70% in size. Further: potency means the concentration at half of the fitted maximal effect. The following applies: RCH-ACV (leukaemia line) NSD2 E1099K (9B) viability, CellTiter-Glo, 72 h; series mostly up to 44.9 µM; activity change, negative = viability loss: at the top concentration.
Take `Cc1c(NC(=O)c2cc(C(N)=O)nc3cc(F)ccc23)c(C(F)(F)F)nn1Cc1ccc(C#N)cc1`: the “activity change, negative = viability loss” value is -24.8% [at 17.3 µM].

As for `Clc1cc2c(NC3CCCC3)nnc(-c3ccncc3)c2cc1Cl`, the Potency result is “inactive”.

As for `C=C1CCC2C(C)(C(=O)O)CCCC2(C)C1CCC(C)CC(=O)O` (stereo not given), the “activity change, negative = viability loss” value was -17.4%.

Take `CC1(C)CC[C@]2(C(=O)O[C@@H]3O[C@H](CO)[C@@H](O)[C@H](O)[C@H]3O)CC[C@]3(C)C(=CCC4[C@@]5(C)C[C@@H](O)[C@H](O)[C@](C)(C=O)C5CC[C@]43C)[C@@H]2[C@@H]1O` (stereo not given in full): the “outcome” value is “inactive [at 17.3 µM]”.

For the compound `COC(=O)C1=COC(OC2OC(CO)C(O)C(O)C2O)C2C1C=CC2(O)CO` (stereo not given), the “activity change, negative = viability loss” value was -9.43% [at 17.3 µM].

On to `CCCOC(c1cc2nccc(C(=O)O)c2[nH]1)c1ccccc1Cl` (stereo not given), for which the “activity change, negative = viability loss” value was -0.0134%.

Regarding `CC1(C)C2CC(OC3OC(COC4OCC(O)(CO)C4O)C(O)C(O)C3O)C1(C)CC2O` (stereo not given), the “activity change, negative = viability loss” value is -10.6% [at 17.3 µM].

Take `CC(C)=CC/C=C(\C)[C@H]1CC[C@]2(C)[C@@H]1[C@H](O)C[C@@H]1[C@@]3(C)CC[C@H](O)C(C)(C)[C@@H]3[C@@H](O[C@@H]3O[C@H](CO)[C@@H](O)[C@H](O)[C@H]3O)C[C@]12C`: the “activity change, negative = viability loss” value was -14.3%.

Consider `CO[C@@H](C)Cn1c(=O)n(C)c2cnc3ccc(-c4cncc(C(C)(C)O)c4)cc3c21`, for which the Potency is 166 nM (active).

In the case of `CC(C)C(C(=O)N(C)C(C)C(N)=O)N(C)C(=O)C1CCCN1C(=O)/C=C/C=C/C(O)C(C)O` (stereo not given), the “outcome” value was “inactive [at 17.3 µM]”.

Consider `CC1C(=O)OCC2=CCN3CCC(OC(=O)C(C)(O)C1(C)O)C23` (stereo not given), for which the “activity change, negative = viability loss” value was 4.63%.

Regarding `COc1ncc(Nc2ncc([C@@H](C)N3CCN(S(C)(=O)=O)CC3)cc2-c2nc(C)nc(N)n2)cc1F`, the Potency was 5.2 nM (active).

Turning to `C=C[C@H]1C(O[C@@H]2O[C@H](CO)[C@@H](O)[C@H](O)[C@H]2O)OC=C2C(=O)N3CCc4c([nH]c5ccccc45)C3CC21` (stereo not given in full), the “activity change, negative = viability loss” value is -15% [at 17.3 µM].

Regarding `CC(=O)O[C@H]1[C@H](O[C@H]2[C@@H]3C=CO[C@@H](O[C@@H]4O[C@H](CO)[C@@H](O)[C@H](O)[C@H]4O)[C@@H]3[C@@]3(CO)O[C@@H]23)O[C@@H](C)[C@H](OC(=O)/C=C/c2ccccc2)[C@H]1OC(=O)/C=C/c1ccccc1`, the outcome is “inactive [at 9.23 µM]”.

For the compound `CC1=CC2C(CC1OC1OC(CO)C(O)C(O)C1O)C(C)CC(=O)C2C(C)C` (stereo not given), the “activity change, negative = viability loss” value is -5.4%.

Take `CCC1C(=O)N(C)c2cnc(Nc3ccc(C(=O)NC4CCC(N5CCN(CC6CC6)CC5)CC4)cc3OC)nc2N1C(C)C` (stereo not given): the Potency was 18.3 nM (active).

With `CC1=CC(=O)CC(C)(CO)C1(O)/C=C/C(C)O[C@@H]1O[C@H](CO)[C@@H](O)[C@H](O)[C@H]1O` (stereo not given in full), the “activity change, negative = viability loss” value is -5.48% [at 17.3 µM].

For the compound `COc1cc(C)c(C(=O)Oc2cc(C)c(C(=O)Oc3cc(C)c(C(=O)NC(C)C(=O)O)c(O)c3)c(O[C@@H]3O[C@H](CO)[C@@H](O)[C@H](O)[C@H]3OC(C)=O)c2)c(OC)c1` (stereo not given in full), the “activity change, negative = viability loss” value was -8.12% [at 17.3 µM].

As to `CC1(C)CCC2(C(=O)OC3OCC(O)C(O)C3O)CCC3(C)C(=CCC4C5(C)CC(O)C(OC6OC(COC7OCC(O)C(O)C7O)C(O)C(O)C6O)C(C)(C)C5CCC43C)C2C1` (stereo not given), the activity change, negative = viability loss is -10.4% [at 9.23 µM].

In the case of `C=CC[C@]12C[C@@H](OC)C(=O)C(OC)=C1O[C@@H](c1cc(OC)c3c(c1)OCO3)[C@@H]2C`, the “activity change, negative = viability loss” value was -1.97% [at 17.3 µM].

Take `O=C(O)Cc1cn(C2OCC(O)C(O)C2O[C@@H]2O[C@H](CO)[C@@H](O)[C@H](O)[C@H]2O)c2ccccc12` (stereo not given in full): the “activity change, negative = viability loss” value was 4.89% [at 17.3 µM].

`CC1(C)CC[C@]2(C(=O)O)[C@H](O)C[C@]3(C)C(=CCC4[C@@]5(C)CC[C@H](O[C@@H]6O[C@H](CO[C@@H]7OC[C@H](O)[C@H](O)[C@H]7O[C@@H]7OC[C@@H](O)[C@H](O)[C@H]7O)[C@@H](O)[C@H](O)[C@H]6O[C@@H]6O[C@H](CO)[C@@H](O)[C@H](O)[C@H]6O)C(C)(C)C5CC[C@]43C)[C@@H]2C1` (stereo not given in full): the activity change, negative = viability loss was -4.67% [at 9.23 µM].

As for `COc1cc(O)cc(/C=C/c2ccc(O[C@@H]3O[C@H](CO)[C@@H](O)[C@H](O)[C@H]3O)cc2)c1`, the Potency was 8930 nM (active).

`CC(C)=CCC(O)/C(C)=C/CO[C@@H]1O[C@H](CO)[C@@H](O)[C@H](O)[C@H]1O` (stereo not given in full): the “activity change, negative = viability loss” value was -6.9%.

On to `C=C(C(=O)O)C1CCC2(C)CCCC(C)(O)C2C1` (stereo not given), for which the “activity change, negative = viability loss” value was -11.4%.

With `C=C(C(=O)O)C1CCC2(C)CCC(O)C(C)(O)C2C1` (stereo not given), the “activity change, negative = viability loss” value is -1.67%.

As to `C[C@H]1CC[C@@]2(OC1)O[C@H]1CC3C4CC[C@H]5C[C@@H](O)[C@H](O)C[C@]5(C)C4=CC(=O)[C@]3(C)[C@H]1[C@@H]2C` (stereo not given in full), the “activity change, negative = viability loss” value is -12.5% [at 17.3 µM].

Take `C=C1[C@@H]2CC[C@@H]3[C@@](CCC4C(C(=O)O)(C(=O)O)C[C@@H](O[C@@H]5O[C@H](CO)[C@@H](O)[C@H](O)[C@H]5OC(=O)CC(C)C)C[C@]43C)(C2)[C@H]1O` (stereo not given in full): the “activity change, negative = viability loss” value is 1.44% [at 17.3 µM].

On to `COc1cc(C)c(C(=O)O[C@H]2[C@@H](OC(C)=O)[C@H](n3ccc(=O)[nH]c3=O)O[C@@H]2CO)c(OC)c1`, for which the “activity change, negative = viability loss” value is -8.65% [at 17.3 µM].

Consider `CC1=C(C(=O)OCc2ccccc2)C(c2ccc(-c3ccccc3)cc2)NC(=O)N1CCCCCC(=O)O` (stereo not given), for which the “activity change, negative = viability loss” value is -23%.

For `CC[C@@H](O)C[C@@H]1C(C)=C[C@@H]2CCCC[C@@H]2[C@@]1(C)C(=O)O`, the “activity change, negative = viability loss” value was 3.69%.

On to `CCCOc1ccc(-c2nc(OC)c3ccccc3n2)cc1`, for which the “activity change, negative = viability loss” value was -4.75%.

Consider `C/C1=C\CC[C@H](C)CCO[C@@H]2O[C@H](CO[C@@H]3OC[C@](O)(COC1=O)[C@H]3O)[C@@H](O)[C@H](O)[C@H]2O`, for which the “outcome” value was “inactive [at 17.3 µM]”.

Consider `COc1cc(/C=C/CO)cc(OC)c1O[C@@H]1O[C@H](CO[C@@H]2O[C@H](CO)[C@@H](O)[C@H](O)[C@H]2O)[C@@H](O)[C@H](O)[C@H]1O`, for which the “activity change, negative = viability loss” value is 3.37% [at 17.3 µM].

For `[N-]=[N+]=N[C@]1(CO)O[C@@H](n2ccc(=O)[nH]c2=O)[C@@H](O)[C@@H]1O`, the “activity change, negative = viability loss” value was 0.265%.

As for `C[C@@]12C[C@]3(O)O[C@H](O1)[C@]1(COC(=O)c4ccccc4)[C@H]3C[C@@]12O[C@@H]1O[C@H](CO)[C@@H](O)[C@H](O)[C@H]1O`, the “outcome” value was “inactive [at 17.3 µM]”.

With `CC(C)(O)/C=C/CC(C)(O)C1C(O)CC2(C)C3CCC4C(C)(C)C(=O)CCC4(C)C3CCC12C` (stereo not given), the “activity change, negative = viability loss” value was -1.66% [at 17.3 µM].

Take `Nc1ccc(/C=C/C(=O)NCc2cc3cc(-c4ccc(C(=O)N5CCC(F)(F)CC5)cc4)cc(-c4ccc(F)cc4)c3o2)cn1`: the Potency was 235 nM (active) and 231 nM (active).

As for `C=C[C@H]1C(O[C@@H]2O[C@H](CO)[C@@H](O)[C@H](O)[C@H]2O)OC=C2C(=O)N3CCc4c([nH]c5ccccc45)[C@H]3C[C@H]21` (stereo not given in full), the “activity change, negative = viability loss” value is 0.374% [at 17.3 µM].
